# In paper PMC11006913:
# Where a chain is given by its changes, count along the chain named.
# Legend:
# Assay in all cases: PBM; 200 nM protein, PBS
# Conditions in all cases: dsDNA, one strand shown
# PAX4 [1] = target: T1, PAX4 (Homo sapiens, UniProt O43316 9-242, R200K)
# T1 sequence: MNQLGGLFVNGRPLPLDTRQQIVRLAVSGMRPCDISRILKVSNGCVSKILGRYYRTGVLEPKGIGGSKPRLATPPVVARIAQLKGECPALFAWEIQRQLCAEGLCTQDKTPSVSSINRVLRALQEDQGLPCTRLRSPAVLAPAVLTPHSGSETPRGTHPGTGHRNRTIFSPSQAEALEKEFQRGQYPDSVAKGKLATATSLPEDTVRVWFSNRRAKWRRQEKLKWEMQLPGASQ
# PAX4 [2] = target: T2, PAX4 (Homo sapiens, UniProt O43316 9-242)
# T2 sequence: T1 sequence with K192R
# PAX4 [3] = target: T3, PAX4 (Homo sapiens, UniProt O43316 9-242, R200Q)
# T3 sequence: T1 sequence with K192Q
# PAX4 [4] = target: T4, PAX4 (Homo sapiens, UniProt O43316 9-242, F177V)
# T4 sequence: T1 sequence with F169V, K192R
# PAX4 [5] = target: T5, PAX4 (Homo sapiens, UniProt O43316 9-242, F177Y)
# T5 sequence: T1 sequence with F169Y, K192R
# PAX4 [6] = target: T6, PAX4 (Homo sapiens, UniProt O43316 9-242, R227W)
# T6 sequence: T1 sequence with K192R, R219W
# PROP1 [7] = target: PROP1 (Homo sapiens, UniProt O75360 56-141)
# PROP1 [8] = target: PROP1 (Homo sapiens, UniProt O75360 56-141, R99H)
# PROP1 [9] = target: PROP1 (Homo sapiens, UniProt O75360 56-141, F88S)
# NKX3-2 [10] = target: NKX3-2 (Homo sapiens, UniProt P78367 192-278, P234S)
# NKX3-2 [11] = target: NKX3-2 (Homo sapiens, UniProt P78367 192-278)
# NKX3-2 (Homo sapiens, UniProt P78367 192-278), sequence (P78367 192-278): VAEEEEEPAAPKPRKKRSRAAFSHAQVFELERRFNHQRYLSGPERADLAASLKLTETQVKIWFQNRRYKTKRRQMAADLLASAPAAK
# PROP1 (Homo sapiens, UniProt O75360 56-141, F88S), sequence (O75360 56-141 F88S): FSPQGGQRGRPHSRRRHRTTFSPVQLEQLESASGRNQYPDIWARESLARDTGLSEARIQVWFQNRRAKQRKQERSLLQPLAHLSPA
# PROP1 (Homo sapiens, UniProt O75360 56-141), sequence (O75360 56-141): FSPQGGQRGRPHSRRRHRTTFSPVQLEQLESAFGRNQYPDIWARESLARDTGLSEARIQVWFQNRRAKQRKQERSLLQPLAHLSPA
# PROP1 (Homo sapiens, UniProt O75360 56-141, R99H), sequence (O75360 56-141 R99H): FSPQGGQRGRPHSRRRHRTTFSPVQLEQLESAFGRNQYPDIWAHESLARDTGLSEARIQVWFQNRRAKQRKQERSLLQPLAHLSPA
# NKX3-2 (Homo sapiens, UniProt P78367 192-278, P234S), sequence (P78367 192-278 P234S): as the sequence (P78367 192-278) above, with P43S counted along it
Sequence,binding signal (PAX4 [1]),binding signal (PAX4 [2]),binding signal (PAX4 [3]),binding signal (PAX4 [4]),binding signal (PAX4 [5]),binding signal (PAX4 [6]),binding signal (PROP1 [7]),binding signal (PROP1 [8]),binding signal (PROP1 [9]),binding signal (NKX3-2 [10]),binding signal (NKX3-2 [11])
CCCGCGCG,"9.26 upbm affinity estimate (log intensity, higher = more binding, comparable within an allelic series)","9.11 upbm affinity estimate (log intensity, higher = more binding, comparable within an allelic series)","9.18 upbm affinity estimate (log intensity, higher = more binding, comparable within an allelic series)","9.01 upbm affinity estimate (log intensity, higher = more binding, comparable within an allelic series)","9.06 upbm affinity estimate (log intensity, higher = more binding, comparable within an allelic series)","9.19 upbm affinity estimate (log intensity, higher = more binding, comparable within an allelic series)",–,–,–,–,–
CGCCCGGC,"9.26 upbm affinity estimate (log intensity, higher = more binding, comparable within an allelic series)","9.23 upbm affinity estimate (log intensity, higher = more binding, comparable within an allelic series)","9.1 upbm affinity estimate (log intensity, higher = more binding, comparable within an allelic series)","8.97 upbm affinity estimate (log intensity, higher = more binding, comparable within an allelic series)","9.01 upbm affinity estimate (log intensity, higher = more binding, comparable within an allelic series)","9.06 upbm affinity estimate (log intensity, higher = more binding, comparable within an allelic series)",–,–,–,–,–
ATGAATTA,"11.7 upbm affinity estimate (log intensity, higher = more binding, comparable within an allelic series)","12.2 upbm affinity estimate (log intensity, higher = more binding, comparable within an allelic series)","11.8 upbm affinity estimate (log intensity, higher = more binding, comparable within an allelic series)","10.7 upbm affinity estimate (log intensity, higher = more binding, comparable within an allelic series)","11.2 upbm affinity estimate (log intensity, higher = more binding, comparable within an allelic series)","11 upbm affinity estimate (log intensity, higher = more binding, comparable within an allelic series)",–,–,–,–,–
CCAAGTCC,"9.27 upbm affinity estimate (log intensity, higher = more binding, comparable within an allelic series)","9.3 upbm affinity estimate (log intensity, higher = more binding, comparable within an allelic series)","9.4 upbm affinity estimate (log intensity, higher = more binding, comparable within an allelic series)","9.27 upbm affinity estimate (log intensity, higher = more binding, comparable within an allelic series)","9.25 upbm affinity estimate (log intensity, higher = more binding, comparable within an allelic series)","9.38 upbm affinity estimate (log intensity, higher = more binding, comparable within an allelic series)",–,–,–,–,–
CGAATTAG,"11.9 upbm affinity estimate (log intensity, higher = more binding, comparable within an allelic series)","12.5 upbm affinity estimate (log intensity, higher = more binding, comparable within an allelic series)","12 upbm affinity estimate (log intensity, higher = more binding, comparable within an allelic series)","10.3 upbm affinity estimate (log intensity, higher = more binding, comparable within an allelic series)","11.1 upbm affinity estimate (log intensity, higher = more binding, comparable within an allelic series)","10.9 upbm affinity estimate (log intensity, higher = more binding, comparable within an allelic series)",–,–,–,–,–
ACCGAGCC,"9.37 upbm affinity estimate (log intensity, higher = more binding, comparable within an allelic series)","9.52 upbm affinity estimate (log intensity, higher = more binding, comparable within an allelic series)","9.41 upbm affinity estimate (log intensity, higher = more binding, comparable within an allelic series)","9.22 upbm affinity estimate (log intensity, higher = more binding, comparable within an allelic series)","9.25 upbm affinity estimate (log intensity, higher = more binding, comparable within an allelic series)","9.41 upbm affinity estimate (log intensity, higher = more binding, comparable within an allelic series)","6.86 upbm affinity estimate (log intensity, higher = more binding, comparable within an allelic series)","6.94 upbm affinity estimate (log intensity, higher = more binding, comparable within an allelic series)","6.77 upbm affinity estimate (log intensity, higher = more binding, comparable within an allelic series)",–,–
CTGAGCGC,"9.25 upbm affinity estimate (log intensity, higher = more binding, comparable within an allelic series)","9.2 upbm affinity estimate (log intensity, higher = more binding, comparable within an allelic series)","9.31 upbm affinity estimate (log intensity, higher = more binding, comparable within an allelic series)","9.15 upbm affinity estimate (log intensity, higher = more binding, comparable within an allelic series)","9.2 upbm affinity estimate (log intensity, higher = more binding, comparable within an allelic series)","9.27 upbm affinity estimate (log intensity, higher = more binding, comparable within an allelic series)",–,–,–,–,–
AAGCGCTT,"9.65 upbm affinity estimate (log intensity, higher = more binding, comparable within an allelic series)","9.81 upbm affinity estimate (log intensity, higher = more binding, comparable within an allelic series)","9.56 upbm affinity estimate (log intensity, higher = more binding, comparable within an allelic series)","9.61 upbm affinity estimate (log intensity, higher = more binding, comparable within an allelic series)","9.5 upbm affinity estimate (log intensity, higher = more binding, comparable within an allelic series)","9.68 upbm affinity estimate (log intensity, higher = more binding, comparable within an allelic series)",–,–,–,–,–
CCGTCCGA,"9.27 upbm affinity estimate (log intensity, higher = more binding, comparable within an allelic series)","9.39 upbm affinity estimate (log intensity, higher = more binding, comparable within an allelic series)","9.28 upbm affinity estimate (log intensity, higher = more binding, comparable within an allelic series)","9.26 upbm affinity estimate (log intensity, higher = more binding, comparable within an allelic series)","9.27 upbm affinity estimate (log intensity, higher = more binding, comparable within an allelic series)","9.25 upbm affinity estimate (log intensity, higher = more binding, comparable within an allelic series)","6.64 upbm affinity estimate (log intensity, higher = more binding, comparable within an allelic series)","6.59 upbm affinity estimate (log intensity, higher = more binding, comparable within an allelic series)","6.67 upbm affinity estimate (log intensity, higher = more binding, comparable within an allelic series)",–,–
AATGCGAT,"10.8 upbm affinity estimate (log intensity, higher = more binding, comparable within an allelic series)","11 upbm affinity estimate (log intensity, higher = more binding, comparable within an allelic series)",–,"10.2 upbm affinity estimate (log intensity, higher = more binding, comparable within an allelic series)",–,–,–,–,–,–,–
GGGCGCGA,"9.18 upbm affinity estimate (log intensity, higher = more binding, comparable within an allelic series)","9.18 upbm affinity estimate (log intensity, higher = more binding, comparable within an allelic series)","9.16 upbm affinity estimate (log intensity, higher = more binding, comparable within an allelic series)","9.01 upbm affinity estimate (log intensity, higher = more binding, comparable within an allelic series)","9.02 upbm affinity estimate (log intensity, higher = more binding, comparable within an allelic series)","9.14 upbm affinity estimate (log intensity, higher = more binding, comparable within an allelic series)",–,–,–,"10.6 upbm affinity estimate (log intensity, higher = more binding, comparable within an allelic series)","10.6 upbm affinity estimate (log intensity, higher = more binding, comparable within an allelic series)"
